This is part of a sample that, as a whole, favours compounds with a hit. Of some 83,000 tested, about 20% had one in any assay.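 Treatment: one concentration, 48 hours, 96-well format. Scoring: percent growth, with anything below 10 considered active.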 Unmarked numbers belong to inactive results. Calls of active or inactive are those of the source.
Experiments:
Experiment in all cases: NCI-60 one-dose screen, 48 h (100 = growth as untreated, 0 = no growth, -100 = all killed)
Settings in all cases: 10 µM unless noted
[1] = tested on: HCT-15 colon
[2] = tested on: HT29 colon
[3] = tested on: SNB-75 CNS
[4] = tested on: SNB-19 CNS
[5] = tested on: U251 CNS
[6] = tested on: PC-3 prostate
[7] = tested on: SK-MEL-5 melanoma
[8] = tested on: UACC-62 melanoma
[9] = tested on: LOX IMVI melanoma
[10] = tested on: SK-MEL-28 melanoma

| SMILES | growth [1] | growth [2] | growth [3] | growth [4] | growth [5] | growth [6] | growth [7] | growth [8] | growth [9] | growth [10] |
| --- | --- | --- | --- | --- | --- | --- | --- | --- | --- | --- |
| COc1cc(NC(=O)Nc2cccc(-c3cc(=O)c4c(OC)c(OC)c(OC)cc4o3)c2)cc(OC)c1OC | 32.7% | 46% | -0.583% (active) | 46.9% | 27.5% | 44.8% | 43% | 48.4% | 24.7% | 53.5% |
| O=C(CCCCCCNC(=O)c1csc(Br)n1)NO | 60.5% | 17.2% | 19.4% | 59.7% | 49.3% | 47.4% | 17.7% | 14.4% | 13.8% | 29.3% |
| COc1cc(-c2nc(-c3ccccc3)[nH]c2-c2ccnc(NCCCNS(=O)(=O)c3cccc(F)c3)n2)ccc1F | 72.7% | 83.2% | 112% | 107% | 95.9% | 62.9% | 92% | 99.8% | 86.2% | 100% |
| CC1=Cc2ccccc2OC12C=Cc1ccccc1O2 (stereo not given) | 96.8% | 98.2% | 81.4% | 91.1% | 102% | 84.9% | 92.4% | 83% | 90.6% | 114% |
| CCCCCCNC(=O)Oc1ccc(/C(=C(/C)c2ccc(Cl)cc2)c2ccc(OCCN3CCCCCC3)cc2)cc1 | 9.59% (active) | 21.3% | 99.6% | 68.4% | 55.8% | 49.2% | 73.6% | 63.8% | 32.8% | 84% |
| COc1ccc2c(c1)c(/C=N/Nc1ccnc3cc(Cl)ccc13)cn2C | -85.3% (active) | -44.8% (active) | -91.2% (active) | -68.1% (active) | -80.1% (active) | -83.8% (active) | -95% (active) | -57.7% (active) | -78.7% (active) | -85.2% (active) |
| COc1ccc(/C=N/NC(=O)c2c(N)nn(C)c2Nc2ccccc2)cc1Oc1ccccc1 | 87.7% | 110% | 88.2% | 88.4% | 93.6% | 74.9% | 93.8% | 83.8% | 95.3% | 102% |
| O=C1Nc2ccccc2/C1=N\c1nnc(-c2ccccc2)o1 | 87.2% | 99.2% | 59.9% | 91.5% | 97.8% | 79% | 94.3% | 79.7% | 102% | 106% |
| O=C(/C=C/c1cccc(Br)c1)c1cccc(OCCCCOc2cccc(C(=O)/C=C/c3cccc(Br)c3)c2)c1 | 108% | 117% | 96.8% | 94.3% | 105% | 104% | 99.4% | 98.3% | 96.6% | 110% |
| CNC(=O)c1cc(-n2ccc3cc(NC(=O)Nc4ccc(N5CCN(C)CC5)c(C(F)(F)F)c4)ccc32)ccn1 | 23.8% | 0.845% (active) | 56.3% | 83.1% | 46.6% | 60.8% | 79% | 98.7% | -72.8% (active) | -85.6% (active) |
| CCOC(=O)c1ccccc1NC1=C(Cl)C(=O)c2nc(C)ccc2C1=O | 91.7% | 112% | 81.1% | 92.8% | 104% | 96.8% | 99.9% | 95% | 98.7% | 107% |
| C#CCN(C)CCCOc1ccc(NCc2ccc(C(=O)NO)cc2)cc1Cl | 20% | 16.2% | 10.4% | 35.2% | 20% | 29.4% | 9.67% (active) | -6.34% (active) | 10.6% | 24% |
| CC1(C)CC[C@]23CC[C@]4(C)[C@H](CC[C@@H]5[C@@]6(C)CC[C@H](NCO)C(C)(C)[C@@H]6CC[C@]54C)[C@H]2[C@H]1OC3 | -13.5% (active) | 17.9% | 86.5% | 36.9% | 1.32% (active) | 75% | 97.7% | 99.6% | -89.9% (active) | 89.5% |
| Clc1cccc(/C=N/Nc2nc(N/N=C/c3cccc(Cl)c3)nc(N3CCCCC3)n2)c1 | 79.8% | 85.6% | 102% | 98.6% | 91.7% | 76% | 80.6% | 79.2% | 105% | 96.2% |
| Cc1cc(C)cc(NC2=C(Cl)C(=O)c3nc(C)ccc3C2=O)c1 | 9.74% (active) | 107% | 96.4% | 75.9% | 89.8% | 59.4% | 69% | 92.7% | -3.79% (active) | 81.8% |
| O=S(=O)(NCCCNc1nccc(-c2[nH]c(-c3ccccc3)nc2-c2ccc(F)c(O)c2)n1)c1cccc(F)c1 | 86% | 99.4% | 69.3% | 110% | 99.4% | 77.3% | 46.5% | 18.2% | 70% | 31.8% |
| C=C(C)[C@@H]1CC[C@]2(C(=O)NC3CCCCC3)CC[C@]3(C)[C@H](CC[C@@H]4[C@@]5(C)CC[C@H](N)C(C)(C)[C@@H]5CC[C@]43C)[C@@H]12 | 39% | 71.8% | 83.9% | 103% | 88.8% | 72.8% | 92.7% | 104% | -75.1% (active) | 109% |
| CN1CCC[C@]2(C)[C@H]3CC[C@@H]4[C@@H]5[C@H]6OC[C@@]5(CCC6(C)C)CC[C@@]4(C)[C@]3(C)CC[C@H]2C1(C)C | 24.4% | 21.6% | 89.1% | 84.8% | 27.5% | 74.2% | 93.8% | 98.4% | -74.5% (active) | 96.2% |
| O=C1[C@H]2Cc3c([nH]c4ccccc34)[C@H](c3ccc(Cl)cc3)N2C(=O)CN1C1CCN(CC2CCCCC2)CC1 | 28.6% | -21.9% (active) | 41.4% | 76% | 49.2% | 52.9% | 37.8% | 93.4% | -79.5% (active) | 83.2% |
| Cc1c(C(=O)/C=C/c2ccc(Cl)cc2)nnn1-c1ccc2oc(=O)ccc2c1 | 87.3% | 101% | 104% | 96.3% | 96.7% | 92% | 97.7% | 83.6% | 80.7% | 106% |
| Fc1cc(F)cc(NNC(=S)c2ccccc2)c1 | 28.2% | 101% | 70.9% | 61.7% | 28.9% | 22% | 46.2% | 31.8% | 44.8% | 48.9% |
| N#Cc1c(-c2cccs2)cc(-c2cnccn2)nc1SCC(=O)N/N=C/c1ccc(Cl)cc1 | 98.5% | 104% | 95.8% | 105% | 100% | 93.9% | 101% | 91.3% | 92% | 110% |
| N#Cc1c(-c2cccs2)cc(-c2cnccn2)nc1SCC(=O)N/N=C/c1ccccc1 | 39.1% | 37.3% | 12.6% | 39.7% | 11.9% | 65.2% | 4.1% (active) | 55.3% | -28.7% (active) | 43.9% |
| O=C(CCCCCC/C=C\c1csc(Br)n1)NO | 90.9% | 84.5% | 64.8% | 97% | 91.4% | 82% | 97.1% | 74.5% | 70.1% | 92.4% |
| Oc1ccc(-c2nc3ccc(/C(=N\N=C\c4ccc(Cl)cc4)c4ccccc4)cc3[nH]2)cc1 | 71.1% | 75.4% | 93.4% | 91.7% | 86.6% | 52.9% | 84.1% | 84.1% | 57.4% | 91% |
| Cc1ccc(S(=O)(=O)NCCCNc2nccc(-c3[nH]c(-c4ccccc4)nc3-c3ccc(F)c(O)c3)n2)cc1 | 76% | 96.2% | 73.9% | 107% | 98.2% | 69.5% | 38.6% | 18.7% | 73.8% | 38.3% |

Reference: PubChem BioAssay (NCI)
